In PubChem BioAssay AID1159580 (chemical genetic matrix, 2015):
About 2,000 (36%) of roughly 5,500 compounds were called active. Not shown: some 18% with an inconclusive outcome. Rule as the data show it: active = normalized growth mostly below about 0.91 (no sharp cut-off); inconclusive = no clear call, values can overlap the other calls; inactive = mostly above about 0.92. This is one part of the list.

Test: chemical genetic growth profiling, strain panel (AID 1159580);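 also: tested at 20 µM; growth read once vehicle control cultures reached saturation at 30 °C; 1 = growth at the plate median or of vehicle wells; lower values mean less growth of the strain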
Conditions: growth OD

Measured: normalized growth

CO[C@@H]1[C@@H](OC(N)=O)[C@@H](O)[C@H](Oc2ccc3c(O)c(NC(=O)c4ccc(O)c(CC=C(C)C)c4)c(=O)oc3c2C)OC1(C)C
active: S. cerevisiae deletion strains, locus YKL068W, active compounds read low 0.925 | S. cerevisiae deletion strains, locus YLR113W, strain HOG1, active compounds read low 0.793
inactive: S. cerevisiae deletion strains, locus YJR043C, strain POL32, active compounds read low 1 | S. cerevisiae deletion strains, locus YJR066W, strain TOR1, active compounds read low 0.896 | S. cerevisiae deletion strains, locus YJR075W, strain HOC1, active compounds read low 1.02 | S. cerevisiae deletion strains, locus YKL009W, strain mrt4, active compounds read low 0.96 | S. cerevisiae deletion strains, locus YKL085W, strain MDH1 (second series), active compounds read low 0.949 | S. cerevisiae deletion strains, locus YKL085W, strain MDH1, active compounds read low 0.949 | S. cerevisiae deletion strains, locus YKL160W, strain elf1, active compounds read low 1.03 | S. cerevisiae deletion strains, locus YKL190W, strain CNB1, active compounds read low 0.993 | S. cerevisiae deletion strains, locus YKR001C, strain vps1, active compounds read low 0.99 | S. cerevisiae deletion strains, locus YKR026C, strain gcn3, active compounds read low 1.04 | S. cerevisiae deletion strains, locus YKR091W, strain srl3, active compounds read low 1.03 | S. cerevisiae deletion strains, locus YLL001W, strain dnm1, active compounds read low 1.04 | S. cerevisiae deletion strains, locus YLL026W, active compounds read low 1.04 | S. cerevisiae deletion strains, locus YLL041C, strain sdh2, active compounds read low 1.02 | S. cerevisiae deletion strains, locus YLR027C, strain aat2, active compounds read low 1.03 | S. cerevisiae deletion strains, locus YLR039C, strain RIC1, active compounds read low 0.962 | S. cerevisiae deletion strains, locus YLR058C, strain SHM2, active compounds read low 1.01 | S. cerevisiae deletion strains, locus YLR102C, strain apc9, active compounds read low 0.993 | S. cerevisiae deletion strains, locus YLR221C, strain rsa3, active compounds read low 1.02 | S. cerevisiae deletion strains, locus YLR258W, strain gsy2, active compounds read low 1.03 | S. cerevisiae deletion strains, locus YLR262C, strain YPT6 (second series), active compounds read low 1.02 | S. cerevisiae deletion strains, locus YLR262C, strain YPT6, active compounds read low 0.968 | S. cerevisiae deletion strains, locus YLR268W, strain sec22, active compounds read low 0.955 | S. cerevisiae deletion strains, locus YLR320W, strain mms22, active compounds read low 1.04 | S. cerevisiae deletion strains, locus YLR330W, strain CHS5, active compounds read low 1.03 | S. cerevisiae deletion strains, locus YLR342W, strain FKS1 (second series), active compounds read low 1.04 | S. cerevisiae deletion strains, locus YLR342W, strain FKS1, active compounds read low 1.03 | S. cerevisiae deletion strains, locus YLR357W, strain rsc2, active compounds read low 1.05 | S. cerevisiae deletion strains, locus YLR370C, strain arc18, active compounds read low 1.03 | S. cerevisiae deletion strains, locus YLR371W, strain rom2, active compounds read low 0.979 | S. cerevisiae deletion strains, locus YLR384C, strain iki3, active compounds read low 1.04 | S. cerevisiae deletion strains, locus YLR418C, strain cdc73, active compounds read low 1 | S. cerevisiae deletion strains, locus YML016C, strain PPZ1, active compounds read low 1.02 | S. cerevisiae deletion strains, locus YML032C, strain rad52, active compounds read low 0.99 | S. cerevisiae deletion strains, locus YML120C, strain ndi1, active compounds read low 1.02 | S. cerevisiae deletion strains, locus YML124C, strain tub3, active compounds read low 1 | S. cerevisiae deletion strains, locus YMR058W, strain fet3, active compounds read low 1.03 | S. cerevisiae deletion strains, locus YMR078C, strain ctf18, active compounds read low 0.997 | S. cerevisiae deletion strains, locus YMR125W, strain sto1, active compounds read low 1.02 | S. cerevisiae deletion strains, locus YMR129W, active compounds read low 1.03 | S. cerevisiae deletion strains, locus YMR205C, strain PFK2, active compounds read low 1.05 | S. cerevisiae deletion strains, locus YMR223W, strain ubp8, active compounds read low 1.03 | S. cerevisiae deletion strains, locus YMR231W, strain pep5, active compounds read low 1.03 | S. cerevisiae deletion strains, locus YMR307W, strain GAS1, active compounds read low 1.02 | S. cerevisiae deletion strains, locus YNL067W, strain RPL9B, active compounds read low 0.989 | S. cerevisiae deletion strains, locus YNL071W, strain lat1, active compounds read low 1.04 | S. cerevisiae deletion strains, locus YNL128W, strain TEP1, active compounds read low 0.945 | S. cerevisiae deletion strains, locus YNL183C, strain NPR1, active compounds read low 0.847 | S. cerevisiae deletion strains, locus YNL209W, strain ssb2, active compounds read low 1.04 | S. cerevisiae deletion strains, locus YNL233W, strain BNI4, active compounds read low 1.02 | S. cerevisiae deletion strains, locus YNL248C, strain rpa49, active compounds read low 1.02 | S. cerevisiae deletion strains, locus YNL250W, strain rad50, active compounds read low 0.956 | S. cerevisiae deletion strains, locus YNL271C, strain bni1, active compounds read low 0.986 | S. cerevisiae deletion strains, locus YNL298W, strain CLA4, active compounds read low 0.997 | S. cerevisiae deletion strains, locus YNL307C, strain MCK1, active compounds read low 0.991 | S. cerevisiae deletion strains, locus YNL322C, strain KRE1 (second series), active compounds read low 1.01 | S. cerevisiae deletion strains, locus YNR049C, strain mso1, active compounds read low 1.04 | S. cerevisiae deletion strains, locus YNR052C, strain pop2, active compounds read low 0.978 | S. cerevisiae deletion strains, locus YOL006C, strain TOP1, active compounds read low 0.965 | S. cerevisiae deletion strains, locus YOL012C, strain htz1 1 | S. cerevisiae deletion strains, locus YOL147C, strain pex11, active compounds read low 1.01 | S. cerevisiae deletion strains, locus YOR001W, strain rrp6, active compounds read low 0.979 | S. cerevisiae deletion strains, locus YOR061W, strain CKA2, active compounds read low 1.01 | S. cerevisiae deletion strains, locus YOR069W, strain VPS5, active compounds read low 1.01 | S. cerevisiae deletion strains, locus YOR070C, strain gyp1, active compounds read low 1.03 | S. cerevisiae deletion strains, locus YOR080W, strain dia2, active compounds read low 1.04 | S. cerevisiae deletion strains, locus YOR083W, strain WHI5, active compounds read low 1.03 | S. cerevisiae deletion strains, locus YOR106W, strain vam3, active compounds read low 1.02 | S. cerevisiae deletion strains, locus YOR136W, strain idh2, active compounds read low 1 | S. cerevisiae deletion strains, locus YOR144C, strain elg1, active compounds read low 1 | S. cerevisiae deletion strains, locus YOR184W, strain ser1, active compounds read low 0.987 | S. cerevisiae deletion strains, locus YOR231W, strain MKK1, active compounds read low 0.882 | S. cerevisiae deletion strains, locus YOR265W, strain rbl2, active compounds read low 1.02 | S. cerevisiae deletion strains, locus YOR270C, strain vph1, active compounds read low 0.927 | S. cerevisiae deletion strains, locus YOR290C, strain snf2, active compounds read low 1.05 | S. cerevisiae deletion strains, locus YOR316C, strain cot1, active compounds read low 0.987 | S. cerevisiae deletion strains, locus YPL051W, strain arl3, active compounds read low 1.05 | S. cerevisiae deletion strains, locus YPL055C, strain LGE1, active compounds read low 0.991 | S. cerevisiae deletion strains, locus YPL078C, strain atp4, active compounds read low 1.02 | S. cerevisiae deletion strains, locus YPL106C, strain sse1, active compounds read low 1.05 | S. cerevisiae deletion strains, locus YPL240C, strain hsp82, active compounds read low 1.02 | S. cerevisiae deletion strains, locus YPL256C, strain CLN2, active compounds read low 0.861 | S. cerevisiae deletion strains, locus YPR119W, strain clb2, active compounds read low 1.01 | S. cerevisiae deletion strains, locus YPR141C, strain kar3, active compounds read low 0.962 | S. cerevisiae deletion strains, locus YPR163C, strain tif3, active compounds read low 0.996 | S. cerevisiae deletion strains, locus YPR167C, strain met16, active compounds read low 0.999 | S. cerevisiae deletion strains, strain wtn01, active compounds read low 0.984 | S. cerevisiae strains, strain wild type, active compounds read low 1.02
